According to PubChem BioAssay (NCI):
Compounds without any hit were thinned out: in the full panel of roughly 83,000, 20% have a hit.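 Compound tested at a single concentration for 48 hours in 96-well plates; a percent growth value below 10 was scored as active.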 Activity calls are given as the source filed them.

System: MDA-MB-468 breast
Test: NCI-60 one-dose screen, 48 h (100 = growth as untreated, 0 = no growth, -100 = all killed)
Settings: 10 µM unless noted

Compound | growth
O=C(NNC(=O)c1ccc([N+](=O)[O-])cc1)c1ccc([N+](=O)[O-])cc1 | 109% (inactive)
Cc1csc(Nc2nc(-c3cccc(Br)c3)nc(C(Cl)(Cl)Cl)n2)n1 | -29.8% (active)
COc1cc(/C=C/C(=O)c2cc(-c3ccccc3)ccc2O)cc(OC)c1OC | 58.3% (inactive)
COc1cc(/C=C\c2cc(OC)c(OC)c(OC)c2)cc(N)c1OC | 58.4% (inactive)
COc1cc(C(=O)NC(=S)Nc2ccc3ccccc3c2)cc(OC)c1OC | 95.5% (inactive)
O=C1Nc2cc(-c3ccc(NC(=O)C4CC4)cc3)ccc2/C1=C/c1ccc[nH]1 | 0.756% (active)
CCn1c(SCC(=O)Nc2cccc(C(=O)/C=C/c3ccccc3Cl)c2)nc2ccccc2c1=O | 76.7% (inactive)
Cc1ccc(OCCn2ccc(=O)n(CCOc3ccc(Cl)cc3C(=O)c3cc(C)cc(C)c3)c2=O)cc1 | -0.179% (active)
CC(C)c1cc(CNc2nc(Nc3cc(C4CC4)[nH]n3)cc(N3CCN(C)CC3)n2)on1 | -34.8% (active)
COc1cc2cc(Oc3ccc(NC(=O)c4cccc(C(F)(F)F)c4)cc3)c(C)nc2cc1OCCN(C)C | 81.5% (inactive)
NC(=O)N1N=C(c2cc3ccccc3oc2=O)CC1c1cn(-c2ccccc2)nc1-c1ccc(Cl)cc1 (centres undefined) | 36.9% (inactive)
O=[N+]([O-])c1ccc([I+]c2ccccc2)cc1 | -5.9% (active)
CCN1CCN(c2ccc(NC(=O)Nc3nc4ccc(-c5ccccc5OC)cc4s3)cc2)CC1 | -76.7% (active)
CCc1ccc(CCC(=O)Nc2ncc(Cc3ccccc3)s2)o1 | 28.1% (inactive)
